Measured values from ChEMBL document CHEMBL4513216, “Probing the Open Global Health Chemical Diversity Library for Multistage-Active Starting Points for Next-Generation Antimalarials” (ACS Infect Dis, 2020).
Screen size: about 65,000 compounds; about 2,100 (3.2%) showed an effect of 50% or more. The median lay at about -52%. Only a selection was taken, and strong results are over-represented in it overall.

system: Plasmodium falciparum; assay: Screen against P. falciparum Asexual Blood Stage (ABS), at 5uM; format: functional, Dd2; conditions: tested at 5 uM

SMILES | INHIBITION [%]
O=C(c1cc(-n2cnnn2)ccc1Cl)N1CCC2(CC1)OCCO2 | -29.7
c1ccc(OCC2C[C@@H]3[C@@H](C2)OCCN3CC2CCOCC2)nc1 (some centres not stated) | -60.7
CCOc1ccc(Br)cc1C1CCCN1 (configuration not stated) | 72.9
O=C(NCCCNc1ccc(C(F)(F)F)cn1)c1ccc(F)cc1F | 72.5
CCN1c2ccc(-c3cncn3CCCn3ccnc3C)cc2CC1C (configuration not stated) | 86.6
COc1cc(C)c(CN2CCC3(CC2)[C@H](O)C[C@@H]3OCCN)cc1C | 77.2
CCCOc1ccccc1C(N)CC(C)C (configuration not stated) | 75.1
COc1ncnc(N)c1CNCCc1ccccc1 | -136
c1ccc(Oc2nccc3occc23)c(CN2CCCCC2)c1 | 72.9
N#CC1(c2ccccc2)CCN(C(=O)C2CCCN(C(N)=O)C2)CC1 (configuration not stated) | -142
COc1ccccc1-c1ncc(CN2CCCC[C@H](N(C)C)C2)s1 | 70.3
CCC(C)N1CCc2nc(N3CCCC3)nc(NC(C)C)c2C1 (configuration not stated) | 78
COc1ccc(CN2C[C@@H]3COC[C@@H](N4CCN(C)CC4)[C@@H]3C2)cc1 | 73.9
Cc1ccc([C@]2(O)CC[C@H]3CN(Cc4ccccc4F)C[C@H]32)nc1 | 20.6
CNC(=O)CN1CC[C@H]2CN(C(=O)c3ccc(C)nc3)C[C@H]2C1 | -17.9
CCOc1ccccc1CNCC1CCN(CC(C)O)CC1 (configuration not stated) | 75.9
CS(=O)(=O)CCCNC1(c2ccc(Br)cc2)CCC1 | 78.5
COc1cc(Oc2ncccc2C(F)(F)F)ccc1CN1CCCC1 | 79.4
Cc1ccc(-n2cnnn2)cc1NCC(=O)Nc1ccccc1Cl | 79.3
Cc1cc(CN2C[C@@H]3COC[C@]3(c3nnc(C)o3)C2)no1 | -26.2
COCc1cn(C[C@H]2C[C@@H]3CCN2C[C@@H]3C(=O)N2CCOCC2)nn1 | -65.4
COc1ccc(C2SCC(=O)Nc3n[nH]cc32)c(OC)c1OC (configuration not stated) | -164
CCC[C@H]1CN(S(=O)(=O)c2ccc(CC)s2)C[C@@H]1N | 75.8
O=C(Cc1ccc(F)cc1)N1CCN(CC(O)C2CC2)CC1 (configuration not stated) | 1.79
Cn1nc(-c2cccs2)cc1[C@H]1CN2CC[C@H]1C[C@@H]2CNS(C)(=O)=O | -60.1
O=C(C1CCOC1)N1CCC2(CCCNC2)CC1 (configuration not stated) | 0.28

SMILES | INHIBITION [%]
Cn1cncc1CN1C[C@@H]2OCCN(c3ncccn3)[C@@H]2C1 | -99.1
Cc1cc(CN2CCc3nc(N4CCOCC4)nc(O)c3CC2)c(C)s1 | 77.6
Cc1cc(C2CCCN(CC(=O)Nc3nc4c(s3)CCC4)C2)n[nH]1 (configuration not stated) | 86.9
CC(Cn1cccn1)NCc1nc(-c2ccsc2)no1 (configuration not stated) | -40
Nc1nc2c(c(N3CCCC(c4nnc5ccccn45)C3)n1)CCNC2 (configuration not stated) | 84.8
CN(C)c1nccc(N2CCO[C@H]3CN(Cc4ccsc4)C[C@H]32)n1 | 69.7
CNC(=O)[C@@H]1C[C@H]2CN(C(=O)c3ccccn3)C[C@H]2N1C(C)C | -23
O=C1Nc2ccccc2CC12CCCN2Cc1ccccn1 (configuration not stated) | -60.5
CN(Cc1ccco1)C[C@H]1OC[C@@H]2CCN(Cc3ccccn3)C[C@@H]21 | 71.1
Cc1noc(C)c1CN1CCOCC12CCN(c1nccs1)CC2 | -91.6
O=C(Cn1ccc2ccc(Br)cc21)NC[C@@H]1CCCN2CCCC[C@H]12 | 79.3
COc1cccc(-c2nc(CNCCCn3cccn3)cs2)c1 | 76.3
COCCCNC(=O)c1cn(C(C)(C)C)c2ncccc12 | -71.7
Cc1nc(CN2CCC23CCN(C(=O)c2ccncc2)CC3)cs1 | 2.76
c1cc(CO[C@@H]2CC[C@H]3[C@H]2OCCN3CC2CCOCC2)ccn1 | -52.1
CC(C)c1cc(C(=O)N2CCN(C)[C@@H]3CS(=O)(=O)C[C@@H]32)no1 | -14.6
O=C(C1CCCCC1)N1C[C@H]2CNC[C@H]2C1 | 44.5
CCC(C)CN1CCC(n2cc(C3CCCCC3)nn2)CC1 (configuration not stated) | 77.1
O=C1Nc2ccccc2C12CCCN(Cc1ccncc1)C2 (configuration not stated) | -78.5
CC[C@H](N)Cn1nc(-c2cccs2)oc1=O | -186
CN(C)CCN1CCCC12CCN(C(=O)c1ccncc1)CC2 | -98.9
CN1CCC(N2CCN3C(=O)NC[C@H]3C2)CC1 | -11
N#Cc1cccc(CN2CCO[C@@H]3CNC[C@@H]32)c1 | -52.7
COc1ccc(C(C)NCc2cscn2)cc1Cn1cccn1 (configuration not stated) | 71.6
CNS(=O)(=O)CC(=O)NC(C)Cc1cccc(Cl)c1 (configuration not stated) | -15.4
CCN1CCN(S(=O)(=O)c2cc(Cl)c(Cl)cc2C)CC1 | 70.9
